For test [1], the target named is Myc proto-oncogene protein (Homo sapiens) (UniProt P01106). Nature of the test: ATG_Myc_CIS: Attagene CIS-FACTORIAL HepG2 Assay for human Myelocytomatosis (Myc) Proto-Oncogene Transcription Factor (AID 2282990). The conditions noted are these: HepG2, Attagene cis-reporter transcription factor activity; actives raise or lower the signal. The essentials: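 HepG2 cells transiently transfected with multiple cis-promoter-driven reporter transcription units, so endogenous TF activity is read. After 24 h compound exposure, reporter mRNA was quantified by RT-PCR, 6-FAM labelling, HpaI digestion and capillary electrophoresis; bidirectional fit versus DMSO.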

A short description of test [2]: ATG_NF_kB_CIS: Attagene CIS-FACTORIAL HepG2 Assay for human Nuclear Factor Kappa B (NF-kB) (AID 2282991). The conditions noted are these: HepG2 Attagene cis-factorial NF-kB reporter mRNA; actives raise or lower the signal. The essentials:
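Transient MRTU transfection of human HepG2 liver cells → 24 h chemical exposure → total RNA, oligo(dT) RT → PCR, 6-FAM primer extension, HpaI digest 2 h 37 C → CE fragment analysis. Bidirectional fitting, DMSO negative control.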

Test [3] in a line: ATG_NRF2_ARE_CIS: Attagene CIS-FACTORIAL HepG2 Assay for human Nuclear Factor Erythroid 2 Related Factor 2 (NFR2) response to Antioxidant Response Elements (ARE) (AID 2282992).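 For AC50: reporter mRNA level measured by RT-PCR and capillary electrophoresis fluorescence.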 To be noted: HepG2 Attagene ARE/NRF2 reporter, transcription factor activity; actives raise or lower the signal. In a few lines: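 HepG2 cells transiently transfected with multiplexed cis-element reporter constructs, 24 h after chemical dosing; reporter mRNA quantified by RT-PCR, fluorescent primer extension, HpaI digestion and capillary electrophoresis. Bidirectional fit relative to DMSO.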

Test [4] is described as follows: ATG_Oct_MLP_CIS: Attagene CIS-FACTORIAL HepG2 Assay for human Octamer-Binding Transcription Factor (Oct) (AID 2282993). The conditions noted are these: HepG2 Attagene cis-factorial Oct reporter, mRNA; actives raise or lower the signal. In a few lines: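 Readout is reporter transcript level from RT-PCR with fluorescent primer extension and capillary electrophoresis, fitted in both directions against DMSO. Transfected HepG2 reporter units report endogenous factor activity after 24 h dosing.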

In test [5] the target is Cellular tumor antigen p53 (Homo sapiens) (UniProt P04637). The test can be described thus: ATG_p53_CIS: Attagene CIS-FACTORIAL HepG2 Assay for human p53 Transcription Factor (AID 2282994). The conditions noted are these: HepG2 p53 cis-element reporter, Attagene mRNA; actives raise or lower the signal. The essentials:
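HepG2 cells transiently transfected with cis-regulated multiple reporter transcription units, dosed 24 h. Reporter mRNA measured by RT-PCR, 6-FAM primer extension, HpaI digestion and capillary electrophoresis; bidirectional fit relative to DMSO.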

Test [6] is described as follows: BSK_3C_uPAR: BioMAP Diversity Plus: 3C Assay for Urokinase-type plasminogen activator receptor (uPAR) Biomarker Activity (AID 2282998). The conditions noted are these: BioMAP 3C HUVEC, uPAR biomarker ELISA; actives raise or lower the signal. The essentials:
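Cell-surface uPAR on HUVEC (3C system) read by ELISA at 24 h post-treatment, with DMSO as baseline and fitting in both directions. Parallel cultures stained with SRB to flag overt cytotoxicity.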

A short description of test [7]: BSK_3C_VCAM1: BioMAP Diversity Plus: 3C Assay for Vascular cell adhesion molecule 1 (VCAM1) Biomarker Activity (AID 2282999). To be noted: BioMAP 3C HUVEC, VCAM1 ELISA, cytokine-stimulated; actives raise or lower the signal. The essentials: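 Human umbilical vein endothelial cells were dosed with compound for 24 h, after which cell-surface VCAM-1 was quantified by ELISA. Bidirectional curve fitting used DMSO as negative control and activity baseline.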
In general terms: ELISA stands for enzyme-linked immunosorbent assay.

A short description of test [8]: BSK_4H_Eotaxin3: BioMAP Diversity Plus: 4H Assay for Eotaxin 3 Biomarker Activity (AID 2283000).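 Note: CCL26 protein level quantified by ELISA in parallel with SRB cytotoxicity check.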 To be noted: primary human endothelial cells (HUVEC); actives raise or lower the signal. In a few lines:
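Readout is Eotaxin-3 (CCL26) level by ELISA in primary human umbilical vein endothelial cells harvested 24 h after chemical exposure; activity fitted in both directions against DMSO control.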

Read-out in test [9]: Intercellular Adhesion Molecule 1 (ICAM1), ICAM1 (gene 3383)
Nature of the test: BSK_3C_ICAM1: BioMAP Diversity Plus: 3C Assay for Intercellular Adhesion Molecule 1 (ICAM1) Biomarker Activity (AID 2283003). The conditions noted are these: primary human endothelial cells (HUVEC); actives raise or lower the signal. In a few lines: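 Human vascular endothelial primary cells, 3C conditions, 24 h treatment. ICAM-1 by ELISA.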

Test [10] concerns the target human Retinoic Acid Receptor beta (RARb), RARB (gene 5915) (UniProt P10826). The test can be described thus: ATG_RARb_TRANS: Attagene TRANS-FACTORIAL HepG2 Assay for human Retinoic Acid Receptor beta (AID 2283004; active = hit-call score of the fitted dose curve at least 0.9, where 1 is the maximum). The essentials:
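Readout is reporter mRNA induction: RNA reverse-transcribed, PCR-amplified, FAM-labelled, HpaI-cut and resolved by capillary electrophoresis. Transiently transfected HepG2 cells carrying exogenous NR–Gal4 chimeras were dosed for 24 h; activity fitted upward relative to DMSO.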

A short description of test [11]: BSK_3C_Proliferation: Cell Proliferation Assessment in the BioMAP Diversity Plus: 3C Assay (AID 2283006).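 For AC50: potency may reflect either rise or fall in cell number versus DMSO.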 To be noted: primary human endothelial cells (HUVEC). In a few lines:
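Proliferation of human vascular endothelial primary cells after 48 h dosing, quantified as SRB-stained protein at 560 nm relative to DMSO.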

In test [12] the target is Peroxisome proliferator-activated receptor gamma (Homo sapiens) (UniProt P37231). The test can be described thus: ATG_PPARg_TRANS: Attagene TRANS-FACTORIAL HepG2 Assay for human Peroxisome Proliferator-activated Receptor-gamma (PPARg) (AID 2283007; active = hit-call score of the fitted dose curve at least 0.9, where 1 is the maximum). The essentials: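 Transient transfection of HepG2 with GAL4-UAS-driven reporter units; chemical dosing 24 h; total RNA → oligo(dT) RT → PCR with reporter primers → 6-FAM primer extension → HpaI digest 2 h 37 C → capillary electrophoresis. Positive direction vs DMSO.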

For test [13], the target named is Nuclear receptor subfamily 1 group I member 2 (Homo sapiens) (UniProt O75469). Nature of the test: ATG_PXR_TRANS: Attagene TRANS-FACTORIAL HepG2 Assay for human Pregnane X Receptor (PXR) (AID 2283008; active = hit-call score of the fitted dose curve at least 0.9, where 1 is the maximum). In a few lines:
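HepG2 cells transiently transfected with GAL4-UAS reporter units and PXR-Gal4 chimera, exposed 24 h. Reporter mRNA quantified by RT-PCR, fluorescent labelling, HpaI digestion and capillary electrophoresis; gain of signal vs DMSO.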

The nature of test [14]: BSK_3C_TissueFactor: BioMAP Diversity Plus: 3C Assay for Tissue Factor Biomarker Activity (AID 2282997). The conditions noted are these: BioMAP 3C HUVEC, tissue factor biomarker readout; actives raise or lower the signal. In a few lines: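 Human vascular primary cells (umbilical vein endothelium) received test chemical; Tissue Factor was determined by ELISA at 24 h, and both gain and loss of signal versus DMSO were fitted.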

Test [15] concerns the target human Peroxisome Proliferator-activated Receptor delta (PPARd), PPARD (gene 5467) (UniProt Q03181). Nature of the test: ATG_PPARd_TRANS: Attagene TRANS-FACTORIAL HepG2 Assay for human Peroxisome Proliferator-activated Receptor delta (PPARd) (AID 2283002; active = hit-call score of the fitted dose curve at least 0.9, where 1 is the maximum). In a few lines:
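HepG2 cells transiently transfected with multiplexed GAL4-UAS reporter units and exogenous chimeric NR-Gal4 proteins; 24 h compound exposure. Reporter mRNA measured by RT-PCR, 6-FAM labelling, HpaI digestion and capillary electrophoresis; gain of signal versus DMSO.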

In test [16] the target is human Peroxisome Proliferator-activated Receptor alpha (PPARa), PPARA (gene 5465) (UniProt Q07869). Nature of the test: ATG_PPARa_TRANS: Attagene TRANS-FACTORIAL HepG2 Assay for human Peroxisome Proliferator-activated Receptor alpha (PPARa) (AID 2283001; active = hit-call score of the fitted dose curve at least 0.9, where 1 is the maximum). In a few lines: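 HepG2 cells transiently transfected with multiplexed GAL4-UAS reporter units and chimeric NR-Gal4 constructs were dosed for 24 h. Reporter mRNA was measured by RT-PCR with fluorescent labelling and capillary electrophoresis; gain of signal fitted against DMSO.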

For test [17], the target named is human RAR-related Orphan Receptor gamma (RORg), RORC (gene 6097) (UniProt P51449). Nature of the test: ATG_RORg_TRANS: Attagene TRANS-FACTORIAL HepG2 Assay for human RAR-related Orphan Receptor gamma (RORg) (AID 2283011; active = hit-call score of the fitted dose curve at least 0.9, where 1 is the maximum). The essentials: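 Transient MRTU transfection of HepG2 (TRANS format, exogenous NR-Gal4 chimera). 24 h dosing. Total RNA → oligo(dT) RT → PCR → 6-FAM labelling → HpaI cut → CE. Gain vs DMSO.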

In test [18] the target is human Retinoic Acid Receptor gamma (RARg), RARG (gene 5916) (UniProt P13631). Nature of the test: ATG_RARg_TRANS: Attagene TRANS-FACTORIAL HepG2 Assay for human Retinoic Acid Receptor gamma (RARg) (AID 2283009; active = hit-call score of the fitted dose curve at least 0.9, where 1 is the maximum). In a few lines: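 HepG2, RARg-GAL4 TRANS system, 24 h exposure; reporter mRNA by RT-PCR + CE fluorescence; increase over DMSO.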
The target of test [19] is human RAR-related Orphan Receptor beta (RORb), RORB (gene 6096) (UniProt Q92753). Nature of the test: ATG_RORb_TRANS: Attagene TRANS-FACTORIAL HepG2 Assay for human RAR-related Orphan Receptor beta (RORb) (AID 2283010; active = hit-call score of the fitted dose curve at least 0.9, where 1 is the maximum). The essentials:
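In this TRANS-format test, human HepG2 cells express chimeric NR-Gal4 fusion proteins driving GAL4-UAS reporters. After 24 h dosing, reporter transcripts are measured by fluorescent RT-PCR/capillary electrophoresis, with DMSO as negative control.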

Records with an inconclusive call do not appear. More than one record can exist for a structure, and the calls need not agree. The source made the active and inactive calls. Rule for the calls, unless noted: active = hit-call score of the fitted dose curve at least 0.9, where 1 is the maximum; inactive = score below 0.9.

Chain of Nuclear receptor subfamily 1 group I member 2 (Homo sapiens) (O75469 whole entry, looked up, the tested form may be a part): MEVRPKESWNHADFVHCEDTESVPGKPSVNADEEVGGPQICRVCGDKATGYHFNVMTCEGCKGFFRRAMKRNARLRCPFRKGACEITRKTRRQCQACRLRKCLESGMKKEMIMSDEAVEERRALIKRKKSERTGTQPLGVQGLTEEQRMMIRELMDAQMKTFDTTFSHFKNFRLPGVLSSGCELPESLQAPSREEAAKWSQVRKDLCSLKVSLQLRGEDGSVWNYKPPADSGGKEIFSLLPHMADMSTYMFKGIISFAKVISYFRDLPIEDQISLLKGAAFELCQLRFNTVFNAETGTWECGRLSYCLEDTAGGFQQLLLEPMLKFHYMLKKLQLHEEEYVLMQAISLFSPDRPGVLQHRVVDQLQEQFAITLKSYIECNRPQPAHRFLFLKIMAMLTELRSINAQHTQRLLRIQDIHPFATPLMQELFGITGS
Chain of Myc proto-oncogene protein (Homo sapiens) (P01106 whole entry, looked up): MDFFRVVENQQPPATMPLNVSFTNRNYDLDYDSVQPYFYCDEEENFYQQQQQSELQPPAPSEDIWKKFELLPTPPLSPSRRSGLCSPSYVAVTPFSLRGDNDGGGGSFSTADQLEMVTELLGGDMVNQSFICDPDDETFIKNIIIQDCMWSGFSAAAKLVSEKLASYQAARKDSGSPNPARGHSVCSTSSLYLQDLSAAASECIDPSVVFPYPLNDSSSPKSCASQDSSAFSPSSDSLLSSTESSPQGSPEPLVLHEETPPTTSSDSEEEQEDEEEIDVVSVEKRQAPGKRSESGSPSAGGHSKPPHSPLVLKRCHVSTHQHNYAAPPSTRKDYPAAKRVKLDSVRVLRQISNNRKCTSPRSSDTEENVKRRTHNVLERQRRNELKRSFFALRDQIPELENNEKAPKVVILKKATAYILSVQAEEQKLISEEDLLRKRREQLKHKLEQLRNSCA
Chain of Cellular tumor antigen p53 (Homo sapiens) (P04637 whole entry, looked up): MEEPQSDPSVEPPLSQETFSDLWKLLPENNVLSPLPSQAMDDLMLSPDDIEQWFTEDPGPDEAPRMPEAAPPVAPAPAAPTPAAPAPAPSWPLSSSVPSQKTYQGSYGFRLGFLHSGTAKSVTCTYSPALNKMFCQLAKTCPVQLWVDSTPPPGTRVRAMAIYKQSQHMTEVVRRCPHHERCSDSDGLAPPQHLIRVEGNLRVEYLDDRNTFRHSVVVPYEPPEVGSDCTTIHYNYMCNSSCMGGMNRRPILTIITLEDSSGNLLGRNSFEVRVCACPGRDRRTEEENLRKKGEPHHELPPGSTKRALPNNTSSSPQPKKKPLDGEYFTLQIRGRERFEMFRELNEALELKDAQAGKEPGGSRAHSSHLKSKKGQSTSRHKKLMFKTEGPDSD
Chain of Peroxisome proliferator-activated receptor gamma (Homo sapiens) (P37231 whole entry, looked up, the tested form may be a part): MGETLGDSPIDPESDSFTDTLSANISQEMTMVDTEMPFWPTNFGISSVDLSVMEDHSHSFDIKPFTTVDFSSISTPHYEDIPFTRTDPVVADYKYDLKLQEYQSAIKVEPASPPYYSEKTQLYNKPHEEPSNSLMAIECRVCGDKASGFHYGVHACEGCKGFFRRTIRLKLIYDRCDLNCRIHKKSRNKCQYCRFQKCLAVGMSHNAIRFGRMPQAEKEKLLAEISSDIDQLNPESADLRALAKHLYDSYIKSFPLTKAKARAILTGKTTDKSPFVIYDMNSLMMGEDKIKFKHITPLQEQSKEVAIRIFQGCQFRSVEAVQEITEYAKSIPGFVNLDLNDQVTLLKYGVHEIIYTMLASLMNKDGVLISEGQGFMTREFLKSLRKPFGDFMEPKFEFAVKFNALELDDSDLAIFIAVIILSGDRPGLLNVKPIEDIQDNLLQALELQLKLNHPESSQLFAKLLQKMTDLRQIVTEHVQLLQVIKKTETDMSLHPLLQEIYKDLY
Chain of human Retinoic Acid Receptor beta (RARb), RARB (gene 5915) (P10826 whole entry, looked up, the tested form may be a part): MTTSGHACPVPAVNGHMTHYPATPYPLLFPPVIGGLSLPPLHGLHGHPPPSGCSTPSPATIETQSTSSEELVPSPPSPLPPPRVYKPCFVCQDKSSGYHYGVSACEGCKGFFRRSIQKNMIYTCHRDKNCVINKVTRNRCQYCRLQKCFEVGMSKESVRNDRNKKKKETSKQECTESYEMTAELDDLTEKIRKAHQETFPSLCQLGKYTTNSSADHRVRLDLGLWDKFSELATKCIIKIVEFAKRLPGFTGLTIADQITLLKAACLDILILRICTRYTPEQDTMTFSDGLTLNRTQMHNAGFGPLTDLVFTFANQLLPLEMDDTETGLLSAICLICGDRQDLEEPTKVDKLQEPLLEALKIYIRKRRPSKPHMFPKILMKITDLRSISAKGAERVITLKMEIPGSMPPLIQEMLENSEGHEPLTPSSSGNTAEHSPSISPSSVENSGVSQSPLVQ
Chain of human Peroxisome Proliferator-activated Receptor delta (PPARd), PPARD (gene 5467) (Q03181 whole entry, looked up, the tested form may be a part): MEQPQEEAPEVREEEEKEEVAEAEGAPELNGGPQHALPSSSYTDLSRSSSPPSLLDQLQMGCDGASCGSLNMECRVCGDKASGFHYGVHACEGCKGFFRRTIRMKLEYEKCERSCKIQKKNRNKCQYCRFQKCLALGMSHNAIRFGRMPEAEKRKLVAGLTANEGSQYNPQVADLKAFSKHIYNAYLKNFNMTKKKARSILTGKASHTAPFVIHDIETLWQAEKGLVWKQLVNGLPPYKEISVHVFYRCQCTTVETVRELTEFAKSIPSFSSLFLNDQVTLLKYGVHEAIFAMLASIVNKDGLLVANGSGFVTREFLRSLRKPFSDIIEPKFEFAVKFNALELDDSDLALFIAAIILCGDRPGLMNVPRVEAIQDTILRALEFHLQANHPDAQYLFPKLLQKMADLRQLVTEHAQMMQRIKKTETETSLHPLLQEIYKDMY
Chain of human Peroxisome Proliferator-activated Receptor alpha (PPARa), PPARA (gene 5465) (Q07869 whole entry, looked up, the tested form may be a part): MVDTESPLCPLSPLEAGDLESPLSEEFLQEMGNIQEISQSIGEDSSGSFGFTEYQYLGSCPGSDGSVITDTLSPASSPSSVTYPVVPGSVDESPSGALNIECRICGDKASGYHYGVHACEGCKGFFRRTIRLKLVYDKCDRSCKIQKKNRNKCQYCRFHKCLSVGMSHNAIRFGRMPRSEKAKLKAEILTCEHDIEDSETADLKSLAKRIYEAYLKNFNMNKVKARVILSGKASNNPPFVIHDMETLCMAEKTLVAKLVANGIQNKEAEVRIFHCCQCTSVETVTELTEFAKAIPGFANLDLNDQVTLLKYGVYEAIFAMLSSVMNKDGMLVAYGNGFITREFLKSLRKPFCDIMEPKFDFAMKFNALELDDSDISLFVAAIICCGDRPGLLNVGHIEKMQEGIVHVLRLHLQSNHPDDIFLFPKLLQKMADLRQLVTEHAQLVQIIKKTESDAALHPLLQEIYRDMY
Chain of human RAR-related Orphan Receptor beta (RORb), RORB (gene 6096) (Q92753 whole entry, looked up, the tested form may be a part): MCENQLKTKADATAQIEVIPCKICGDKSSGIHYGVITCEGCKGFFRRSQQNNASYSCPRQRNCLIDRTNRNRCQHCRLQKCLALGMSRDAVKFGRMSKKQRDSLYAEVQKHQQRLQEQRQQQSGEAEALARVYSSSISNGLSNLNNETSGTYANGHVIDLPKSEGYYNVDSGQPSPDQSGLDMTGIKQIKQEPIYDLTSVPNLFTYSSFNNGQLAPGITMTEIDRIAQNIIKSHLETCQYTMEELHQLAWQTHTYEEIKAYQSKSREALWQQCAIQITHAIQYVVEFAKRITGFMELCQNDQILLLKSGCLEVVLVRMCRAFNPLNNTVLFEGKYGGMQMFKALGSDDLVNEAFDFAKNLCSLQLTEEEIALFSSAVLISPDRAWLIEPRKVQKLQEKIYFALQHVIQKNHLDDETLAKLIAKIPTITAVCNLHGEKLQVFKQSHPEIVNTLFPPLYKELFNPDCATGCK
Chain of human RAR-related Orphan Receptor gamma (RORg), RORC (gene 6097) (P51449 whole entry, looked up, the tested form may be a part): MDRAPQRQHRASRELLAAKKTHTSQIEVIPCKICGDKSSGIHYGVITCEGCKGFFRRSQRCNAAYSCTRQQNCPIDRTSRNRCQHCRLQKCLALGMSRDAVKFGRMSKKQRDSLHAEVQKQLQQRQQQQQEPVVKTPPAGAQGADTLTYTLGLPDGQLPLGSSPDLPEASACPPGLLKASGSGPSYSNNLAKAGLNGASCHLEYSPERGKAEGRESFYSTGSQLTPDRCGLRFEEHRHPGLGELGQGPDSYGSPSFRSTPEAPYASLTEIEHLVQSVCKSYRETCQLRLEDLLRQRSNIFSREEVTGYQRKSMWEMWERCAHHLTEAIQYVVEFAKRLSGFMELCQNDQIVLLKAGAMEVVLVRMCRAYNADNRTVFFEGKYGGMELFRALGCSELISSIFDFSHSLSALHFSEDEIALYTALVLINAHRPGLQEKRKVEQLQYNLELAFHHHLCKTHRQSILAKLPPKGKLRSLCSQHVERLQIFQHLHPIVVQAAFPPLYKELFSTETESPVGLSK
Chain of human Retinoic Acid Receptor gamma (RARg), RARG (gene 5916) (P13631 whole entry, looked up, the tested form may be a part): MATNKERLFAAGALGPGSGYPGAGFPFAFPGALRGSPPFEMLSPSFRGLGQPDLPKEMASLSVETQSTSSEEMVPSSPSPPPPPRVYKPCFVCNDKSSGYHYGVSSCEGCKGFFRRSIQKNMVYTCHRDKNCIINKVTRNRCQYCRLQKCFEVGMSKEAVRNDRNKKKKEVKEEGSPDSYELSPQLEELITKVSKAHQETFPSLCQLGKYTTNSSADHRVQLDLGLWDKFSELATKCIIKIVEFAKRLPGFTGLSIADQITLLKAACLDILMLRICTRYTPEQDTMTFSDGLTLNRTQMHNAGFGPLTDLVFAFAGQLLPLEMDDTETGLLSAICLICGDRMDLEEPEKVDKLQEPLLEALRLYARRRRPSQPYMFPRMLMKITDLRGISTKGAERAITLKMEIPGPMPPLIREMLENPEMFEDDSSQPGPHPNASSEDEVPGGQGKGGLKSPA

The term AC50 denotes the concentration at which the activity in the assay is half-maximal. `CCOC(=O)C(C)Oc1ccc(Oc2nc3ccc(Cl)cc3o2)cc1` (stereo unspecified): the call in [1], in test [2], in test [3], in test [4], in test [5] and in test [7] was inactive. Moreover, the result in test [8], in test [9], in test [10], in test [11], in test [12] and in test [13] was inactive. Besides, the concentration at half-maximal activity (AC50) in test [6] is 13 µM (active).

For the compound `CCCCC(CC)CN1C(=O)C2C3C=CC(C3)C2C1=O` (stereo unspecified), the compound was classed as inactive in [1], in test [2], in test [5], in test [14], in test [7] and in [8]. For the same compound, the result in test [15] and in [9] was inactive. Also, the AC50 in test [3] is 16.7 µM (active); in test [4], 17.4 µM (active); in test [11] it was 31.2 µM (active); in test [12] it was 50 µM (active); in test [13], 14.6 µM (active).

As for `CCC(C)OC(=O)N1CCCCC1CCO` (stereo unspecified), the result in test [1], in [2], in [3], in test [4], in [5] and in [7] was inactive. The result in test [8], in test [16], in test [15], in [9], in [10] and in test [11] was inactive. For the same compound, the result in [12], in [13] and in test [17] was inactive. For the same compound, the half-maximal activity concentration (AC50) was 44.4 µM (active) in test [3] and 9.99 µM (active) in [13].

In the case of `O=C(c1ccc(O)cc1O)c1ccc(O)cc1O`, the compound was called inactive in [1], in test [2], in test [3], in [4], in test [5] and in test [6]. The outcome in test [7], in [8], in test [16], in test [15], in test [9] and in [10] was inactive. Also, the outcome in test [11], in test [13], in [18], in test [19] and in test [17] was inactive. Besides, in test [12], the AC50 is 49.1 µM (active) [middle of 4 runs].

Source of the values: PubChem BioAssay (EPA / NIEHS).
